Screening data from PubChem.
RAD54 inh – blocks human RAD54 Holliday junction branch migration; inhibition, % at 10.4 µM; FAM/BHQ fluorescence; 360,000 compounds, 0.14% hits; AID 602329;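 active = mean normalized replicate activity at least 40 and at least half of replicates scoring 40 or more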;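 note: inhibitors cause a drop in the FAM fluorescence signal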
dFosB act-1 – mouse delta FosB homodimer activation | P13346 | purified delta FosB, TAMRA-CDK5 oligo fluorescence polarization; percent of positive-control signal above neutral wells | activation, % at 25 µM | 340,000 compounds, 0.99% hits | AID 493131;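 active = mean activation above about 17%, with every replicate also reaching it, limit read from the data, passing the limit was not always enough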
F508del corr – correctors of CFTR F508del function in bronchial epithelial cells; 350,000 compounds, 0.36% hits; CFBE cells, YFP halide quenching; stimulated with forskolin plus potentiator P3; % fluorescence drop versus neutral controls; activity (quench increase), % at 7.58 µM;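 active = mean added fluorescence quench of at least 8% versus neutral control, with both replicates also reaching 8%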;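 note: cells transiently co-express mutant CFTR-F508del with the halide-sensitive YFP; corrector assay measuring rescue of mutant channel to the surface after 24 h compound exposure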
RAD52 anneal inh – blocks human RAD52 DNA annealing; P43351; inhibition, % at 18.7 µM; 360,000 compounds, 0.46% hits; recombinant RAD52 DNA annealing, FRET fluorescence;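 active = every replicate showing at least 50% inhibition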
Glyco luc inh – blocks N-linked glycosylation in D54 reporter cells | D54 ERlucT glycosylation luciferase reporter, 24 h; percent of 100 nM tunicamycin response | reporter increase, % at 12.5 µM | 360,000 compounds, 0.23% hits | AID 588692;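 active = mean luciferase reporter signal, scaled so untreated is 0 and the glycosylation-blocking control 100, at or above a set limit in every replicate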;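 note: luciferase carries N-glycosylation sites so blocking glycosylation raises the light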
PvdQ acylase – blocks Pseudomonas aeruginosa PvdQ acylase activity. purified PvdQ acylase, fluorescence plate reader. inhibition, % at 10 µM. 340,000 compounds, 0.063% hits. AID 488965; in the data active = inhibition above about 30%, passing the limit was not always enough
dFosB act-2 – enhances mouse delta FosB homodimer binding to DNA; shares compounds with dFosB act-1; purified delta FosB, TAMRA-CDK5 oligo fluorescence polarization; normalised: neutral wells 0, positive control 100; activation, % at 24.9 µM; 2,400 tested, under 10 active; AID 588690;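 active = highest replicate activation at or above 34% and every replicate reaching that threshold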;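 note: higher polarization means more probe DNA bound by delta FosB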
Each line names hits and unclear results; the compound was inactive in the other large screens (follow-up assays come after a bar, where shown). This is a sample that favours compounds with a hit; in the whole collection about 1.5% have one here.

C[C@@H]1CN([C@H](C)CO)C(=O)c2cc(NC(=O)Nc3ccccc3)ccc2O[C@@H](C)CCCCO[C@@H]1CN(C)Cc1ccc2c(c1)OCO2	none (no result: dFosB act-1, Glyco luc inh, PvdQ acylase)
O=C1c2cccc3cccc(c23)C(=O)N1CCCN1CCN(c2ccc(F)cc2)CC1	dFosB act-1 46 (no result: RAD54 inh) | dFosB act-2 inactive
COc1ccc(-c2ccc(C3[C@H]4CNC[C@@H]3N4S(=O)(=O)c3cccc(C)c3)cc2)cc1 (stereo partly specified)	none (no result: RAD54 inh, dFosB act-1, Glyco luc inh, PvdQ acylase)
CCOC(=O)c1oc2ccc(S(=O)(=O)n3nc(-c4ccc(OC)cc4)cc3N)cc2c1C	none
COCC(=O)Nc1ccc2c(c1)C(=O)N(C)C[C@H](OC)[C@H](C)CN(CCC(F)(F)F)[C@H](C)CO2	none (no result: dFosB act-1, Glyco luc inh, PvdQ acylase)
COc1cccc(C(=O)Nc2ccc3c(c2)OC[C@@H](C)N(C(C)=O)C[C@H](C)[C@H](OC)CN(C)C3=O)c1	none (no result: dFosB act-1, Glyco luc inh, PvdQ acylase)
O=C(Nn1c(C2CCCCC2)nc2ccccc2c1=O)c1ccc([N+](=O)[O-])cc1Cl	dFosB act-1 43 (no result: RAD54 inh, F508del corr, RAD52 anneal inh) | dFosB act-2 inactive
c1ccc(-n2cc(CN3CCCC(CN4CCCC4)C3)c(-c3ccc4c(c3)OCO4)n2)cc1 (stereo unspecified)	dFosB act-1 27 (no result: F508del corr) | dFosB act-2 inactive
c1ccc(-c2csc(Nc3ccccn3)n2)cc1	none
O=C(C[C@@H]1C=C[C@H](NC(=O)Nc2cc(F)ccc2F)[C@H](CO)O1)Nc1ccccc1	none (no result: dFosB act-1, Glyco luc inh, PvdQ acylase)
C[C@H]1CN([C@@H](C)CO)C(=O)c2cccc(NS(=O)(=O)c3ccc(Cl)cc3)c2O[C@@H]1CN(C)Cc1ccc(Cl)c(Cl)c1	none (no result: dFosB act-1, Glyco luc inh, PvdQ acylase)
Cc1ccc(/C=N/NC(=O)c2nnn(-c3nonc3N)c2CSc2ccccc2)cc1	dFosB act-1 24 (no result: RAD54 inh) | dFosB act-2 inactive
COc1ccc(-c2cc(=O)oc3c(C)c(OCC(=O)Nc4cccnc4)ccc23)cc1	dFosB act-1 41 | dFosB act-2 inactive
O=c1nc(Nc2ccc(OCc3ccccc3)cc2)sc2ncccc12	dFosB act-1 20 | dFosB act-2 inactive
CNC[C@@H]1Oc2ccc(NC(=O)Nc3ccc(OC)cc3)cc2CC(=O)N([C@@H](C)CO)C[C@H]1C	none (no result: dFosB act-1, Glyco luc inh, PvdQ acylase)
COCCNC(=O)[C@@H]1[C@@H](CO)[C@@H]2Cn3c(ccc(-c4ccccc4OC)c3=O)[C@@H]2N1C(=O)C1CCC1	none (no result: RAD54 inh, dFosB act-1, Glyco luc inh, PvdQ acylase)
COc1ccc(/C=C2\SC(=O)N(CC(=O)Nc3ccccc3O)C2=O)cc1OC	none
Cc1nn(C)c(C)c1NC(=O)CSc1nc(-c2ccccc2Cl)nc2c1cnn2-c1ccccc1	dFosB act-1 122 (no result: F508del corr, RAD52 anneal inh) | dFosB act-2 inactive
Cc1ccc(NC(=O)C(=O)NCC2CCCN2S(=O)(=O)c2cccs2)cc1C (stereo unspecified)	none
Cc1ccc(-c2c(C(=O)N/N=C/c3cccc(Cl)c3)nnn2-c2nonc2N)cc1	dFosB act-1 47 | dFosB act-2 inactive
C[C@@H]1CCCCO[C@@H](CN(C)Cc2ccncc2)[C@H](C)CN([C@@H](C)CO)C(=O)c2cc(NC(=O)Nc3ccc4c(c3)OCO4)ccc2O1	none (no result: dFosB act-1, Glyco luc inh, PvdQ acylase)
CC(OC(=O)c1ccc(NC(=O)CC#N)cc1)C(=O)NCCC1=CCCCC1 (stereo unspecified)	none
N#C/C(=C\c1c[nH]c2ccccc12)C(=O)Nc1ncc(Cc2ccc(Cl)cc2Cl)s1	dFosB act-1 31 (no result: RAD54 inh, F508del corr) | dFosB act-2 inactive
COc1ccccc1N(C)c1cc2c(c3c1ccn3C)C1CCC2C1 (stereo unspecified)	none (no result: dFosB act-1, PvdQ acylase)
S=C(Nc1ccc(Cl)cc1)c1nc2ccccc2[nH]1	dFosB act-1 29 (no result: F508del corr, RAD52 anneal inh) | dFosB act-2 inactive
CC(/C=C1\SC(=O)N(CC(=O)Nc2cccc(O)c2)C1=O)=C\c1ccccc1	dFosB act-1 24 (no result: RAD54 inh, F508del corr, RAD52 anneal inh) | dFosB act-2 inactive
N#C[C@H]1[C@H](c2ccc(C#CC3CCCCC3)cc2)[C@H](CO)N1C(=O)Cc1ccccn1	none (no result: dFosB act-1, Glyco luc inh, PvdQ acylase)
CC(C)C(=O)Nc1cccc(NC(=S)NC(=O)c2ccc(Cl)cc2)c1	dFosB act-1 28 (no result: F508del corr, RAD52 anneal inh) | dFosB act-2 inactive
COc1ccc(-c2cc(=O)oc3cc(OCC(=O)Nc4ccc(CCO)cc4)ccc23)cc1	dFosB act-1 22 | dFosB act-2 inactive
